# According to PubChem BioAssay (Tox21):
# Several values for one entry are separate records, joined by “and”; a condition that tells them apart may be missing. Equal entries are not always repeated. Results filed as inconclusive are left out. Activity calls are given as the source filed them. Calls follow the shape of the dose curve; as a rule, active = well fitted cell-killing curve with a large enough effect in the repeat runs; inconclusive = weak or mixed curves, or effect the other way; inactive = flat fitted curve, though single readings scatter.
# Assay: cAMP Responsive Elements (CRE) small molecule antagonists, cell-based qHTS assay: qHTS cell viability counter screen (AID 2060913); also: nearly all actives have a fitted effect of over 40% in size
# Settings: CRE-bla HEK293T viability, CellTiter-Glo luminescence, 5 h; series mostly up to 92.4 µM; viability change, negative = cytotoxic: at the top concentration
# Excerpt: U.S. Tox21 Program National Center for Advancing Translational Sciences [NCATS] Division of Preclinical Innovation [DPI] U.S. Environmental Protection Agency [EPA] National Institutes of Environmental Health Sciences [NIEHS] National Toxicology Program [NTP] U.S. Food and Drug Administration [FDA] Tox21 Assay Overview: CREB (cyclic-AMP Responsive Element Binding Protein) is a cellular transcription factor. It binds to certain DNA sequences called cAMP Responsive Elements (CRE) and regulates the transcription of the genes. […] This cell line can be used to find agonists/antagonists of the cyclic AMP signaling pathway. The activation of the report gene under culture conditions can be detected by fluorescence intensity. This cell line has been used to screen the Tox21 10K compound library to identify agonists that induce oxidative stress. The cytotoxicity of the Tox21 compound library against the CRE-bla cell line was tested in parallel by measuring the cell viability using CellTiter-Glo assay (Promega, Madison, WI) in the same wells.
# Tox21 Assay Protocol Summary: CRE-bla Hek 293T cells were suspended in assay medium (DMEM containing 10% dialyzed FBS, 0.1 mM NEAA, 1 mM sodium pyruvate and 25 mM HEPES) and dispensed at 2,000 cells/4 uL /well into 1536-well black wall/clear bottom plates using a Multidrop Combi (ThermoFisher Scientific, Waltham, MA) dispenser. After the assay plates were incubated at 37 C/5% CO2 for 18 hrs, 23 nL of compounds dissolved in DMSO, positive controls or DMSO only was transferred to the assay plate by a pintool workstation (Kalypsys, San Diego, CA), followed by addition of 1 uL of 1.25uM NKH477 (0.25 uM as final concentration) in assay medium using a Flying Reagent Dispenser (Aurora Discovery, San Diego, CA). The plates were incubated at 37 C and 5% CO2 for 3 hrs. Then 1 uL of LiveBLAzer B/G FRET substrate (Invitrogen, Carlsbad, CA) was added to each well using Bioraptr Flying Reagent Dispenser (FRD, Aurora Discovery, San Diego, CA). The plates were incubated at room temperature for 2 h, then fluorescence intensities were measured using an Envision plate reader (PerkinElmer, Shelton, CT) at Excitation 405nm, Emission 460nm and 530nm. The % activity was determined from the ratio of 460nm/530nm. For cell viability readout that measures cytotoxicity, 4 uL /well of CellTiter-Glo reagent was added into the assay plates using Bioraptr FRD. After 30 min incubation at room temperature, the luminescence intensity in the assay plates was measured using a ViewLux (PerkinElmer, Shelton, CT) plate reader.
# % is scaled to controls: 0 for no effect and ±100 for the full control effect; potency is read from the fitted curve at half-maximal effect.
Compound,"viability change, negative = cytotoxic",Potency
ClCOCCl,2.59% (inactive),–
Clc1ccc(COC(Cn2ccnc2)c2ccc(Cl)cc2Cl)cc1 (stereo not given),–,50.8 µM (active) and 45.1 µM (active)
C=CCN1CC[C@]23CCCC[C@H]2[C@H]1Cc1ccc(O)cc13,1.11% [at 42.5 µM] (inactive),–
O=C(Nc1ccccc1)Nc1cnns1,-10.4% (inactive),–
O=C(O)CC(Cl)C(=O)O (stereo not given),2.01% (inactive),–
Clc1ccc(Cl)cc1,–,inactive
CN(C)P(=O)(N(C)C)N(C)C,–,inactive
C=CC(=O)OC(C)(C)C,-3% (inactive),–
CC(C)(C)c1ccc(OP(=O)(Oc2ccccc2)Oc2ccccc2)cc1,-20.3% (inactive),–
Cc1ncc(C[n+]2csc(CCO)c2C)c(N)n1,7.25% (inactive),–
Nc1ccc(Cl)c(Cl)c1,–,inactive
CCOC(=O)CCl,0.0698% (inactive),–
C[C@H]1[C@@H]2Cc3ccc(O)cc3[C@@]1(C)CCN2C,-0.732% [at 240 µM] (inactive),–
O=C(Cl)OCCOCCOC(=O)Cl,-7.45% (inactive),–
CN1CCN(C(=O)O[C@H]2c3nccnc3C(=O)N2c2ccc(Cl)cn2)CC1,6.3% [at 42.5 µM] (inactive),–
CC(C)(C)NCC(O)c1ccccc1Cl (stereo not given),-4.51% [at 42.5 µM] (inactive),–
C=CCN1C[C@H](C)N([C@H](c2ccc(C(=O)N(CC)CC)cc2)c2cccc(OC)c2)C[C@H]1C,-1.48% [at 42.5 µM] (inactive),–
Nc1nc(=S)[nH][nH]1,-9.44% (inactive),–
O=C(O)COc1ccc(Cl)cc1Cl,–,inactive
CCOS(C)(=O)=O,0.252% (inactive),–

Compound,"viability change, negative = cytotoxic",Potency
[As]#[In],2.46% (inactive),–
CCOP(=S)(S)OCC,11.3% (inactive),–
N#Cc1nn(-c2c(Cl)cc(C(F)(F)F)cc2Cl)c(N)c1S(=O)C(F)(F)F (stereo not given),-16.1% [at 42.5 µM] (inactive),–
N#Cc1c(Cl)c(Cl)c(Cl)c(C#N)c1Cl,–,inactive
CC(C)N(CCC(C(N)=O)(c1ccccc1)c1ccccn1)C(C)C (stereo not given),-0.411% [at 42.5 µM] (inactive),–
CCCCCCBr,16.2% (inactive),–
COC(=O)c1sccc1S(=O)(=O)NC(=O)Nc1nc(C)nc(OC)n1,–,inactive
ClCc1ccccc1,13.5% (inactive),–
CCOC(=O)C1OC1(C)c1ccccc1 (stereo not given),–,inactive
CCCCC1C(=O)NC(=O)N(C2CCCCC2)C1=O (stereo not given),-1.21% [at 42.5 µM] (inactive),–
Cc1nc(N(C)C)nc(OC(=O)N(C)C)c1C,6.62% (inactive),–
CCC(C)(c1ccc(O)cc1)c1ccc(O)cc1,–,inactive
CN(C)[C@@H]1C(=O)C(C(N)=O)=C(O)[C@@]2(O)C(=O)C3=C(O)c4c(O)cccc4[C@@](C)(O)[C@H]3C[C@@H]12,–,inactive
BrCCCCCCBr,0.438% (inactive),–
CC[C@H](C)[C@H]1O[C@]2(C=C[C@@H]1C)C[C@@H]1C[C@@H](C/C=C(\C)[C@@H](O[C@H]3C[C@H](OC)[C@@H](O[C@H]4C[C@H](OC)[C@@H](NC)[C@H](C)O4)[C@H](C)O3)[C@@H](C)/C=C/C=C3\CO[C@@H]4[C@H](O)C(C)=C[C@@H](C(=O)O1)[C@]34O)O2,–,15.4 µM (active)
C=C(Cl)Cl,9.3% (inactive),–
CCN(CC)CCOC(=O)C(C)(c1ccccc1)c1ccccc1,-0.369% [at 42.5 µM] (inactive),–
O=[N+]([O-])c1ccc(Oc2ccc(Cl)cc2Cl)cc1,–,inactive
COCC(C)N(C(=O)CCl)c1c(C)csc1C (stereo not given),2.47% (inactive),–
CCCC[n+]1cccc(C)c1,–,inactive
